Molecules are shown by their SMILES. Several values for one entry are separate records, joined by “and”; a condition that tells them apart may be missing. Equal values may be shown once. Some compounds were tested as several samples or in several runs, with calls that do not always agree. Activity calls are given as the source filed them. The calls were made as follows: active = hit-call score of the fitted dose curve at least 0.9, where 1 is the maximum; inactive = score below 0.9.

Read-out in the assay: Peroxisomal acyl-coenzyme A oxidase 1 (ACOX1) gene, ACOX1 (gene 51)
In words: LTEA_HepaRG_ACOX1: Life Technologies and Expression Analysis (LTEA) Assay for Peroxisomal acyl-coenzyme A oxidase 1 (ACOX1) gene using HepaRG (AID 2283467). To be noted: mRNA level, 48 h; actives raise or lower the signal. As for the experimental part: LTEA_HepaRG is a cell based, multiplexed-readout assay that uses HepaRG, a human liver cell line, with measurements taken at 48 hours after chemical dosing on a 96-well plate.LTEA_HepaRG_ACOX1 is one of 102 assay component(s) measured in the LTEA HepaRG cell culture assay. It is a marker of Steatosis.Data from the assay component LTEA_HepaRG_ACOX1 was analyzed into 1 endpoint. This assay endpoint, LTEA_HepaRG_ACOX1, was analyzed with bidirectional fitting relative to DMSO as the negative control and baseline of activity. Using a type of inducible reporter, measures of mRNA induction for gain or loss-of-signal activity can be used to understand regulation of transcription factor activity. To generalize the intended target to other relatable targets, this assay endpoint is annotated to the oxidase intended target family, where the subfamily is steatosis.
A total of 1060 chemcials from the ToxCast library were tested in eight-point concentration-response experiments. Cell culture and cytotoxicity assays were conducted at Thermo Fisher Scientific's Custom Services facility (Madison, WI). A single lot of human HepaRG cells (Thermo Fisher Scientific, Frederick, MD) was used for the cell culture experiments. 96-well format collagen type I coated plates of human HepaRG cells were prepared using established methods. Briefly, cryopreserved HepaRG cells were thawed, plated at a density of approximately 100,000 cells/well in HepaRG Thaw, Plate, and General Purpose media (HPRG770, Thermo Fisher Scientific), and incubated for 48 hours. 0.5% DMSO was selected as vehicle control to balance the requisite need of DMSO in HepaRG cultures to maintain differentiation (for example, baseline metabolism, proportions of hepatocytes vs. cholangiocytes), while enabling further hepatic receptor pathway activation (for example, PXR and CAR) in response to chemical exposure. 48 hours after plating, the culture medium was replaced with HepaRG Serum-Free Incudtion Media. Cells were exposed to each test chemical in duplicate and maintained in CO2 incubators for another 48 hours. Chemical plates were thawed to room temperature and 200x concentrations of treatment groups were prepared. 8-point conentration-reponse curves were made with the highest exposure at 100 uM, followed by half-log dilutions, all in 0.5% DMSO. Each test plate contained variouse controls, induction positive controls (1mM phenobarbital), cytotoxicity positive controls ([…] aflatoxin B1), vehicle controls (0.5% DMSO), and total lysis controls (0.5% DMSO). Cell morphology images were taken using an Essen IncuCyte FLR automated microscope, with six 96-well plates imaged in about 24 minutes. Images were captured and exported and JPEG files. Spent culture media was transfered to black-well plates for the LDH assay, and remaining media was sorted at -80 C for later use. Cells were treated with RLT buffer and frozen until shipped for gene expression analysis. Total RNA was isolated from the cell suspension in 75 uL of Buffer RLT (Qiagen, Germantown, MD 20874) by Quintiles/Expression Analysis (Durham, NC) using a custom isolation procedure. Total RNA from each plate well was transferred to a preamplification plate. Fluidigm's 96.96 Dynamic ArrayTM (Fluidigm, Amsterdam, the Netherlands) technology was used for gene expression analyses by quantitative reverse transcription polymerase chain reaction (qRT-PCR, performed by Quintiles/Expression Analysis, Durham, NC)89. Standard TaqManTM Assays (Applied Biosystems/ThermoFisher Scientific, Foster City, CA) were used to assess the expression of 93 genes selected based on their selectivity and sensitivity to important hepatic receptors known to be modulated by environmental chemicals; importance in human hepatocyte functionality; and hepatotoxicity. […]
For the compound `O=C(O)COc1nc(Cl)c(Cl)cc1Cl`, the compound was classed as inactive. In the case of `CCCCNC(=O)OCC#CI`, the compound was called inactive.

With `CCOP(=S)(OCC)SCn1c(=O)oc2cc(Cl)ccc21`, the call was inactive. With `OC(c1ccc(Cl)cc1)(c1cncnc1)c1ccccc1Cl` (stereo not given), the half-maximal activity concentration (AC50) (usually the concentration giving half of the maximal activity seen) is 92.8 µM (active). Take `CNC(=O)ON=CC(C)(C)SC`: the call was inactive. The same measure, in the same setting: in the case of `CCCCOC(=O)c1ccccc1C(=O)OCCCC` it was “inactive”. For `N#Cc1nn(-c2c(Cl)cc(C(F)(F)F)cc2Cl)c(N)c1S(=O)C(F)(F)F` (stereo not given), the half-maximal activity concentration (AC50) was 50.2 µM (active).

For the compound `O=C(Nc1ccccc1)Nc1ccnc(Cl)c1`, the half-maximal activity concentration (AC50) was 73.7 µM (active).

As for `CC(C)(C)c1ccc(CSc2cnn(C(C)(C)C)c(=O)c2Cl)cc1`, the outcome was inactive. For the compound `C=CCC1=C(C)C(OC(=O)C2C(C=C(C)C)C2(C)C)CC1=O` (stereo not given), the concentration at half-maximal activity (AC50) is 90.9 µM (active) and the result was inactive. With `CON(C)C(=O)Nc1ccc(Cl)c(Cl)c1`, the result was inactive. In the case of `C#CCOS(=O)OC1CCCCC1Oc1ccc(C(C)(C)C)cc1` (stereo not given), the AC50 was 29.1 µM (active). As to `COP(=S)(OC)Oc1nc(Cl)c(Cl)cc1Cl`, the outcome was inactive. Turning to `N#Cc1cc(Br)c(O)c(Br)c1`, the AC50 was 11.1 µM (active). As to `CS/C(C)=N/OC(=O)N(C)SN(C)C(=O)O/N=C(\C)SC`, the result was inactive. `CO/C=C(/C(=O)OC)c1ccccc1Oc1cc(Oc2ccccc2C#N)ncn1`: the AC50 was 50 µM (active) and 63.3 µM (active). On to `CC(C)Oc1cc(-n2nc(C(C)(C)C)oc2=O)c(Cl)cc1Cl`, for which the AC50 is 19.8 µM (active).

Turning to `CCOc1cc(Oc2ccc(C(F)(F)F)cc2Cl)ccc1[N+](=O)[O-]`, the half-maximal activity concentration (AC50) is 50 µM (active). The same measure, in the same setting: as for `COC(=O)N(OC)c1ccccc1COc1ccn(-c2ccc(Cl)cc2)n1`, the figure is 77.8 µM (active). Regarding `CC1=C(C(=O)Nc2ccccc2)SCCO1`, the call was inactive.

For the compound `CCCCC(CC)COC(=O)c1ccccc1C(=O)OCC(CC)CCCC` (stereo not given), the compound was classed as inactive. Still for that read-out and setting: as for `COC(=O)c1ccccc1C(=O)OC`, the entry is “inactive”. For the compound `COc1cnc(OC)n2nc(NS(=O)(=O)c3c(OCC(F)F)cccc3C(F)(F)F)nc12`, the compound was classed as inactive. `CCOC(=O)C(Cl)Cc1cc(-n2nc(C)n(C(F)F)c2=O)c(F)cc1Cl` (stereo not given): the call was inactive. For `Fc1ccc(Oc2ccnc3cc(Cl)cc(Cl)c23)cc1`, the compound was called inactive. With `COC(=O)C(C)Oc1ccc(Oc2ccc(Cl)cc2Cl)cc1` (stereo not given), the AC50 is 21.7 µM (active). Regarding `Cc1c(F)c(F)c(COC(=O)C2C(/C=C(\Cl)C(F)(F)F)C2(C)C)c(F)c1F` (stereo not given), the compound was called inactive.

Turning to `CCOC(=O)CC(SP(=S)(OC)OC)C(=O)OCC` (stereo not given), the outcome was inactive.

For the compound `CCNc1nc(Cl)nc(NCC)n1`, the outcome was inactive.

For the compound `Cc1cc(Cl)ccc1OCC(=O)O`, the half-maximal activity concentration (AC50) was 34.3 µM (active). For the compound `CCCN(CCC)c1c([N+](=O)[O-])cc(S(N)(=O)=O)cc1[N+](=O)[O-]`, the AC50 is 77.5 µM (active) and the result was inactive. With `CCON=C(CC)C1=C(O)CC(c2c(C)cc(C)cc2C)CC1=O` (stereo not given), the result was inactive.

On to `CCc1nn(C)c(C(=O)NCc2ccc(C(C)(C)C)cc2)c1Cl`, for which the AC50 was 0.369 µM (active).

In the case of `N#CC(CCc1ccc(Cl)cc1)(Cn1cncn1)c1ccccc1` (stereo not given), the half-maximal activity concentration (AC50) is 34.3 µM (active). As for `COC(=O)C=C(C)OP(=O)(OC)OC`, the compound was called inactive. For `Cc1ccc(-c2c(Cl)nc(C#N)n2S(=O)(=O)N(C)C)cc1`, the concentration at half-maximal activity (AC50) is 4.39 µM (active). For the compound `C=CC1(C)OC(=O)N(c2cc(Cl)cc(Cl)c2)C1=O` (stereo not given), the call was inactive.

Take `COP(N)(=O)SC` (stereo not given): the compound was classed as inactive.

Values taken from PubChem BioAssay (EPA / NIEHS).
